Test systems include SR leukemia; RPMI-8226 leukemia; OVCAR-8 ovarian; OVCAR-5 ovarian; OVCAR-4 ovarian; SK-OV-3 ovarian; IGROV1 ovarian; OVCAR-3 ovarian; HS 578T breast; NCI/ADR-RES ovarian; T-47D breast; BT-549 breast; MDA-MB-435 melanoma; SW-620 colon; MCF7 breast; HCT-116 colon; HCC-2998 colon; KM12 colon.
Test in all cases: NCI-60 one-dose screen, 48 h (100 = growth as untreated, 0 = no growth, -100 = all killed)
Common to all, as to conditions: 10 µM unless noted

This is part of a sample that, as a whole, favours compounds with a hit. Of some 83,000 tested, about 20% had one in any assay.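 96-well plates, one dose, 48 hours. Percent growth reported; active if below 10.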 Unmarked numbers belong to inactive results. Active and inactive are the calls of the source.

For the compound `CCO/C=N/C1=C(C#N)C(c2ccc(F)cc2)c2sc3c(CC)cccc3c2O1` (stereo unspecified), the growth is 6.82% (active) in the test on SR leukemia; 4.25% (active) in the test on RPMI-8226 leukemia; 27.2% with OVCAR-8 ovarian; 29.2% with OVCAR-5 ovarian; 60.4% with OVCAR-4 ovarian; 64.4% with SK-OV-3 ovarian. Besides, the growth was 23.5% with IGROV1 ovarian; -17.4% (active) with OVCAR-3 ovarian; 32.5% with HS 578T breast; 9.33% (active) in the test with NCI/ADR-RES ovarian; 42.7% with T-47D breast; 27.7% with BT-549 breast. The growth in the test with MDA-MB-435 melanoma was -12.9% (active); with SW-620 colon, 30.1%; with MCF7 breast, 14.8%; with HCT-116 colon, 16.2%; in the test on HCC-2998 colon it was 15.6%; in the test on KM12 colon it was 14.8%.

Regarding `C#C[C@]1(O)CC[C@H]2[C@@H]3CC=C4c5sc(-c6cccc(O)c6)nc5CC[C@]4(C)[C@H]3CC[C@@]21C`, the growth is 4.31% (active) with SR leukemia; -33% (active) in the test on RPMI-8226 leukemia; 9.55% (active) in the test on OVCAR-8 ovarian; -35% (active) with OVCAR-5 ovarian; -47.4% (active) in the test with OVCAR-4 ovarian; -18.2% (active) with SK-OV-3 ovarian. Besides, the growth is -3.36% (active) in the test with IGROV1 ovarian; -65.3% (active) in the test on OVCAR-3 ovarian; -37.7% (active) in the test on HS 578T breast; -12.5% (active) in the test with NCI/ADR-RES ovarian; 1.25% (active) in the test with T-47D breast; -22.8% (active) in the test with BT-549 breast. In addition, the growth in the test on MDA-MB-435 melanoma is -51.4% (active); with SW-620 colon, -52.8% (active); in the test on MCF7 breast it was -28% (active); in the test with HCT-116 colon, -37.6% (active); in the test on HCC-2998 colon, -24.8% (active); in the test with KM12 colon, -28.9% (active).

As for `Cc1ccc(CSc2nc(-c3ccc(Cl)cc3)c(C#N)c(N3CCNCC3)n2)cc1`, the growth in the test on SR leukemia was -10.6% (active); in the test with RPMI-8226 leukemia, 69.4%; in the test on OVCAR-8 ovarian, 92%; in the test with OVCAR-5 ovarian it was 99.7%; in the test with OVCAR-4 ovarian, 89.3%; with SK-OV-3 ovarian, 117%. The growth with IGROV1 ovarian was 66.8%; in the test on OVCAR-3 ovarian it was 82.9%; with HS 578T breast it was 80.1%; in the test with NCI/ADR-RES ovarian, 94.5%; with T-47D breast, 88.8%; in the test with BT-549 breast, 91%. For the same compound, the growth with MDA-MB-435 melanoma is 81.2%; in the test on SW-620 colon, 83%; in the test with MCF7 breast, 58.5%; with HCT-116 colon, 66.9%; in the test with HCC-2998 colon, 87.2%; in the test on KM12 colon it was 84.7%.

Regarding `C=C(C=O)[C@@H]1CC[C@]2(COC(C)=O)CC[C@]3(C)C(CC[C@@H]4[C@@]5(C)CC[C@H](OC(C)=O)C(C)(C)[C@@H]5CC[C@]43C)[C@@H]12` (stereo partly specified), the growth with SR leukemia is -25.8% (active); with RPMI-8226 leukemia, -18.4% (active); in the test with OVCAR-8 ovarian, 15.3%; with OVCAR-5 ovarian, 15.1%; in the test with OVCAR-4 ovarian, 16.2%; in the test on SK-OV-3 ovarian, 50.3%. Further, the growth is -32.8% (active) with IGROV1 ovarian; -71.6% (active) in the test with OVCAR-3 ovarian; -11.6% (active) in the test on HS 578T breast; 1.48% (active) with NCI/ADR-RES ovarian; 4.4% (active) with T-47D breast; 11.1% with BT-549 breast. The growth in the test on MDA-MB-435 melanoma was -13.6% (active); with SW-620 colon it was 0.204% (active); in the test on MCF7 breast, -33.5% (active); in the test with HCT-116 colon, -58.4% (active); with HCC-2998 colon, -63% (active); in the test with KM12 colon it was -40.8% (active).

Take `O=S(=O)(Nc1cccc2ccccc12)c1ccc(-c2cnc(C3CC3)o2)cc1`: the growth was 21.2% with SR leukemia; 14.4% with RPMI-8226 leukemia; 28.5% in the test with OVCAR-8 ovarian; 42.6% in the test on OVCAR-5 ovarian; 64.1% with OVCAR-4 ovarian; 71.3% in the test with SK-OV-3 ovarian. For the same compound, the growth in the test with IGROV1 ovarian was 23.4%; in the test on OVCAR-3 ovarian it was 7.12% (active); with HS 578T breast, 39.1%; in the test on NCI/ADR-RES ovarian, 7.22% (active); in the test with T-47D breast it was 62.4%; in the test with BT-549 breast it was 21.3%. Besides, the growth was -39.9% (active) with MDA-MB-435 melanoma; 24.6% in the test with SW-620 colon; 22% in the test on MCF7 breast; 12.4% in the test with HCT-116 colon; 21.3% in the test on HCC-2998 colon; 10.7% with KM12 colon.

On to `O=C(Cn1cc[n+](CC(=O)c2ccc(-c3ccccc3)cc2)c1)Nc1cccc2cccnc12`, for which the growth in the test on SR leukemia was 53.9%; in the test with RPMI-8226 leukemia, 33.5%; in the test with OVCAR-8 ovarian it was 76.6%; in the test on OVCAR-5 ovarian it was 90.6%; in the test with OVCAR-4 ovarian it was 32.9%; in the test with SK-OV-3 ovarian, 80%. For the same compound, the growth was 27.3% with IGROV1 ovarian; 50.1% in the test on OVCAR-3 ovarian; 75.8% in the test on HS 578T breast; 97.9% in the test with NCI/ADR-RES ovarian; 40.4% in the test with T-47D breast; 57.4% in the test with BT-549 breast. Further, the growth in the test with MDA-MB-435 melanoma is 79.3%; with SW-620 colon, 85%; in the test with MCF7 breast, 51.4%; with HCT-116 colon, 72.4%; in the test on HCC-2998 colon, 51.7%; in the test with KM12 colon, 31.6%.

Take `NC(N)=Nc1ccc(Oc2cccc(Nc3ccc(Cl)c(C(F)(F)F)c3)c2)cc1`: the growth was -26.4% (active) with SR leukemia; 33.7% in the test with RPMI-8226 leukemia; 68.6% in the test on OVCAR-8 ovarian; 58.8% in the test on OVCAR-5 ovarian; 55.6% in the test on OVCAR-4 ovarian; 82.6% with SK-OV-3 ovarian. Moreover, the growth in the test with IGROV1 ovarian was 17.2%; with OVCAR-3 ovarian, 35%; in the test with HS 578T breast, 52%; in the test on NCI/ADR-RES ovarian it was 91.6%; with T-47D breast, 35.3%; in the test on BT-549 breast it was 77%. Also, the growth was 32.3% in the test on MDA-MB-435 melanoma; 30.2% in the test on SW-620 colon; 11.3% in the test on MCF7 breast; 27.5% with HCT-116 colon; 20.3% in the test with HCC-2998 colon; 7.04% (active) in the test on KM12 colon.

As to `COc1ccc(NC(=O)CSc2nnc(-c3ccc4nc(-c5ccc(OC)c(OC)c5)[nH]c4c3)o2)cc1OC`, the growth in the test with SR leukemia was 104%; in the test with RPMI-8226 leukemia it was 98.6%; in the test with OVCAR-8 ovarian, 101%; with OVCAR-5 ovarian it was 95.2%; in the test with OVCAR-4 ovarian it was 106%; in the test with SK-OV-3 ovarian, 120%. Further, the growth in the test on IGROV1 ovarian is 91.3%; with OVCAR-3 ovarian, 108%; with HS 578T breast it was 97.5%; in the test with NCI/ADR-RES ovarian it was 96.1%; in the test with T-47D breast, 90.3%; with BT-549 breast, 90.7%. In addition, the growth in the test with MDA-MB-435 melanoma is 102%; with SW-620 colon, 105%; in the test with MCF7 breast, 91.9%; in the test on HCT-116 colon, 98.1%; with HCC-2998 colon it was 111%; with KM12 colon it was 101%.

Take `CCOC(=O)c1c(N)c(C#N)cn1-c1cc(OC)c(OC)c(OC)c1`: the growth was 105% in the test on SR leukemia; 104% with RPMI-8226 leukemia; 102% in the test with OVCAR-8 ovarian; 96% in the test with OVCAR-5 ovarian; 107% in the test with OVCAR-4 ovarian; 135% in the test on SK-OV-3 ovarian. Moreover, the growth was 105% in the test on IGROV1 ovarian; 119% with OVCAR-3 ovarian; 99.5% in the test with HS 578T breast; 110% with NCI/ADR-RES ovarian; 112% with T-47D breast; 107% in the test on BT-549 breast. In addition, the growth with MDA-MB-435 melanoma is 103%; in the test on SW-620 colon it was 98.8%; in the test with MCF7 breast it was 91.1%; in the test with HCT-116 colon, 113%; with KM12 colon, 108%.

(Values after PubChem BioAssay (NCI).)
